Experimental data published in PubChem BioAssay (NCATS).
Records with an inconclusive call do not appear. The source made the active and inactive calls. Calls come from the whole dose curve; as a rule, active = well fitted inhibition curve with a large enough effect; inconclusive = small, poorly fitted or top-dose-only effect; inactive = no such curve, though single readings can be large or run the other way.

Columns and labels:
[1] = target: Cytochrome P450 3A4 (Homo sapiens) (UniProt P08684); assay: qHTS for inhibitors of CYP3A4 against the NCATS DSHEA and TCM libraries (AID 1919971);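 note: inhibition lowers luminescence from luciferin made by CYP3A4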
How it was run: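 Substances were tested against enzyme with a pro-luciferin substrate; minus-enzyme wells served as background. After NADPH-initiated oxidation (30-45 min, RT), light was generated with P450-Glo reagent.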

[2] = target: Cytochrome P450 2D6 (Homo sapiens) (UniProt P10635); assay: qHTS for inhibitors of CYP2D6 against the NCATS DSHEA and TCM libraries (AID 1919972)
How it was run: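 qHTS, concentration–response format with most substances from 19.5 nM. CYP2D6 + pro-luciferin substrate, 15 min with compound, then 1x NADPH regen, 30–45 min RT dark. Glo detection 30 min, luminescence. Quinidine control.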

Cytochrome P450 3A4 (Homo sapiens), sequence (P08684 whole entry, looked up): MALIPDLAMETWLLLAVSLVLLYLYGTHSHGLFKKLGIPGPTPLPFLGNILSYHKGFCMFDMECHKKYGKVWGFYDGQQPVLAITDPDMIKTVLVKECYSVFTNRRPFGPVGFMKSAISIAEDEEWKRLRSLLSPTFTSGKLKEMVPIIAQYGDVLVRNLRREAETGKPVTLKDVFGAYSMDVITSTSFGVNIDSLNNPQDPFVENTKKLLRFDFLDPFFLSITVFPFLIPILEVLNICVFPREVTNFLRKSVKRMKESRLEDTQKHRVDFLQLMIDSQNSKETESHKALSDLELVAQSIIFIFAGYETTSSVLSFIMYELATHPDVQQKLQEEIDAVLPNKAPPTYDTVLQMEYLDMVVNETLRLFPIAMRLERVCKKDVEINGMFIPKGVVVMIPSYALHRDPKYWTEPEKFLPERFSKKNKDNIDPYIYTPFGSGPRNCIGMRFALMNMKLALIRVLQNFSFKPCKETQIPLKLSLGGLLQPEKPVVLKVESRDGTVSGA
Cytochrome P450 2D6 (Homo sapiens), sequence (P10635 whole entry, looked up): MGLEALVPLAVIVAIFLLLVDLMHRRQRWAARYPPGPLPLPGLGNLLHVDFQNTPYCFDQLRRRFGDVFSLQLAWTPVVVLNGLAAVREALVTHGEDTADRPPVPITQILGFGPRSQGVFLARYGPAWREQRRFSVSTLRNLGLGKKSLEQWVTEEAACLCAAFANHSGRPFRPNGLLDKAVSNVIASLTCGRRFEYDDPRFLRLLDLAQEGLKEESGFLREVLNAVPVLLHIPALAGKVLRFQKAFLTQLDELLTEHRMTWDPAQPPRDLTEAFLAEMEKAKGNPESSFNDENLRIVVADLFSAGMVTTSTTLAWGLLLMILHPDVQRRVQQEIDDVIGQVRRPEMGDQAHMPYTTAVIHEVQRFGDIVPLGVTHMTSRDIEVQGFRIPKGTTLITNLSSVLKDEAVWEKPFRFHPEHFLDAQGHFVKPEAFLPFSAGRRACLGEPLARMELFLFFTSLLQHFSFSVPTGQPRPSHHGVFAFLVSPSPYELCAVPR

CCCCCCCCCCCCCCCCCC(=O)O
outcome [1]: inactive
outcome [2]: inactive
